Compound activity: PubChem BioAssay, National Center for Advancing Translational Sciences (NCATS)
Pf growth 96h – inhibits malaria parasite growth, 96 h | P. falciparum luciferase reporter growth, 96 h | Potency, µM (top dose mostly 28.7 µM), most hits filed as inhibitors | actives 6.9% (n = 320,000) | AID 504834
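Readout is luminescence from an integrated firefly luciferase in P. falciparum. Red cells, 2% hematocrit and 0.05% parasitemia final, were cultured with compound through two parasite generations (96 hours) at 37 C, 5% CO2.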
HCMV inh – blocks human cytomegalovirus replication. HFF cells, HCMV-luciferase reporter, 72 h; active compounds read low. activity change, negative = inhibition, % at 57.5 µM. actives 4.5% (n = 410,000). AID 1259415; in the data active = activity change below about -60%; inconclusive = no clear call, values can overlap the other calls; inactive = above about -39%
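Steps: HFFs plated, 16 h 37C; compounds added; HCMV-luciferase added to MOI 1 PFU/cell; 72 h 37C; OneGlo reagent, 5 min room temperature; luminescence read, normalized to controls.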
Pf growth 48h – inhibits P. falciparum growth in the first generation, 48 h. P. falciparum luciferase growth in erythrocytes, 48 h. Potency, µM (top dose mostly 28.7 µM), actives largely listed as inhibitors. AID 504832. actives 5.9% (n = 310,000)
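In quantitative HTS format, infected erythrocytes bearing luciferase-reporter parasites were treated for a single generation at 37 C. Luminescence after adding detection reagent served as the growth measure.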
HCV inh – inhibitors of hepatitis C virus infection. Huh7.5.1 HCVcc-Cre infection, luciferase reporter, 44 h. Potency, µM (titrated, usually from 41.8 µM), hits mostly inhibitors. actives 3.4% (n = 340,000)
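Infectious HCV cell culture screen: compound-treated cells (1,000/well, pre-plated 4 h) are infected with HCVcc-Cre at roughly 0.5 moi and grown 44 h. Infection is quantified by luciferase signal after 15 min substrate incubation at room temperature.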
Of the large screens only hits and unclear results are named; the others gave an inactive call. A selection: hits, their analogues and other compounds. The true share with any hit is near 13%. Unless noted, calls come from the whole dose curve; as a rule, active = well fitted inhibition curve with a large enough effect; inconclusive = small, poorly fitted or top-dose-only effect, or another doubt; inactive = no such curve, though single readings can be large or run the other way.

COc1ccc(NC(=O)C2(S(=O)(=O)c3ccc(C)cc3)CC2)c(OC)c1	none (no result: Pf growth 96h, Pf growth 48h, HCV inh)
Cc1c(Cl)c(=O)oc2cc(OP(=O)(OCCCl)OCCCl)ccc12	Pf growth 96h inconclusive, Pf growth 48h 13µM (no result: HCMV inh, HCV inh)
Cc1ccc(Nc2nc(N3CCOCC3)nc(N3CCOCC3)n2)cc1	Pf growth 96h inconclusive, HCMV inh -65, Pf growth 48h inconclusive, HCV inh inconclusive
Cc1ccc(NC(=O)Nc2nnc(-c3ccncc3)s2)cc1C	Pf growth 96h inconclusive, HCMV inh -92, Pf growth 48h inconclusive, HCV inh inconclusive
N#Cc1c(NC2CCCCC2)nc(-c2ccco2)c2c1CCCC2	Pf growth 96h inconclusive (no result: HCMV inh, Pf growth 48h)
CN(CC(=O)Nc1ccc(Cl)c(C(F)(F)F)c1)C(=O)Cc1n[nH]c(=O)c2ccccc12	Pf growth 96h inconclusive, HCMV inh -73, HCV inh inconclusive
CCOc1ccc(C2c3[nH]c4ccccc4c3CCN2CCCn2cccn2)cc1 (stereo unspecified)	Pf growth 96h inconclusive, Pf growth 48h inconclusive, HCV inh inconclusive
Fc1ccccc1N1CCN(C(c2cccs2)c2nnnn2CCc2ccccc2)CC1 (stereo unspecified)	Pf growth 96h inconclusive, Pf growth 48h 8.28µM, HCV inh inconclusive
COc1ccc(NC(=O)CN(C)C(=O)c2ccc(S(=O)(=O)N3CCOCC3)cc2)cc1	none (no result: Pf growth 96h, Pf growth 48h, HCV inh)
O=C(O)CC1SC(=Nc2cccc(C(F)(F)F)c2)NC1=O (stereo unspecified)	Pf growth 96h 2.9µM (no result: Pf growth 48h)
CCN(CC)C(=O)CSc1nc2ccccc2c(=O)n1CC1CCCCC1	Pf growth 96h inconclusive, HCMV inh inconclusive, Pf growth 48h 4.1µM, HCV inh inconclusive
Cc1ccc(NC(=O)C(=O)NCC(c2ccc3c(c2)OCO3)N2CCOCC2)cc1C (stereo unspecified)	none (no result: Pf growth 96h, Pf growth 48h, HCV inh)
Fc1ccc(Nc2nc(N3CCOCC3)nc(N3CCOCC3)n2)cc1Cl	Pf growth 96h 13µM, Pf growth 48h inconclusive
O=C(c1ccncc1)N1CCc2ccccc2C1	none
O=C(NC1CCCC1)c1ccc(COc2ccccc2Br)o1	Pf growth 96h inconclusive, HCV inh 12.6µM
CCOc1ccc(-c2oc3cc(Cl)ccc3c(=O)c2O)cc1OC	none (no result: Pf growth 96h, Pf growth 48h, HCV inh)
CCc1ccc(-c2csc3[n+]2CCN3C(C)=O)cc1	Pf growth 96h inconclusive, Pf growth 48h 2.94µM, HCV inh inconclusive
COc1cc(OC)c(OC)cc1CN1CCc2nc(Nc3ccc4c(c3)OCCO4)ncc2C1	none (no result: Pf growth 96h, Pf growth 48h, HCV inh)
CCOC(=O)C1(CCCc2ccccc2)CCN(Cc2cnc(C)s2)CC1	Pf growth 96h inconclusive, Pf growth 48h inconclusive, HCV inh inconclusive
Cc1ccc(Nc2nc(-c3sc(C)nc3C)cs2)cc1	Pf growth 96h inconclusive, HCMV inh inconclusive, HCV inh 5.6µM
CCOc1ccccc1CNC(=O)Cc1ccc(NC(=O)N2CCCCc3ccccc32)cc1	none (no result: Pf growth 96h, Pf growth 48h, HCV inh)
COC(=O)[C@H]1[C@H](CO)[C@H]2Cn3c(ccc(Br)c3=O)[C@H]2N1Cc1ccc2c(c1)OCO2	none (no result: Pf growth 96h, Pf growth 48h, HCV inh)
CCOC(=O)C1CCN(C(=O)CN2c3ccc(C(C)C)cc3-c3ccccc3S2(=O)=O)CC1	none (no result: Pf growth 96h, Pf growth 48h, HCV inh)
Cc1c2cnn(CC(=O)NCc3ccc(F)cc3)c(=O)c2c(C)n1Cc1cccc(Cl)c1	none (no result: Pf growth 96h, Pf growth 48h, HCV inh)
CCCOc1ccc(OCCN2CCCC(C)C2)cc1 (stereo unspecified)	none
CC(=O)c1sc2c(c1N)c(=O)[nH]c(=O)n2-c1ccccc1	Pf growth 48h inconclusive
Cc1cc(Br)ccc1SCC(=O)OCC(O)=C(C#N)c1nc2ccccc2[nH]1	none (no result: Pf growth 96h, Pf growth 48h)
CCCCCc1cc(=O)oc2c(C(CCN3CCCC(C)C3)c3ccc(OC)cc3)c(OC)cc(OC)c12 (stereo unspecified)	Pf growth 96h 3.3µM, Pf growth 48h inconclusive
Cc1ccc(O)c(N=Cc2sc3ccccc3c2Cl)c1	Pf growth 96h inconclusive, Pf growth 48h inconclusive
Cc1cc2nc3n(c2cc1C)C(C)(C(=O)Nc1ccc2ccccc2c1)CCC3 (stereo unspecified)	none (no result: Pf growth 96h, Pf growth 48h, HCV inh)
O=C(c1ccccc1)c1cn(CC(=O)N2CCCC2)c2ccccc12	Pf growth 96h 3.7µM (no result: Pf growth 48h)
N#C/C(=C(/O)COC(=O)c1ccc(O)cc1)c1nc2ccccc2[nH]1	none
CCOC(=O)N1CCC(N2CCN(S(=O)(=O)c3ccc4ccccc4c3)CC2)CC1	Pf growth 96h 12µM (no result: Pf growth 48h, HCV inh)
C=CCN1C(=O)C(CC(=O)NCC)SC1=Nc1cc(Cl)ccc1Cl (stereo unspecified)	Pf growth 96h 1.17µM
O=c1cc2nc(-c3ccccc3F)nc(SCc3ccc(Br)cc3)n2[nH]1	none (no result: Pf growth 96h, Pf growth 48h, HCV inh)
COc1cccc(C2CC(c3c(Cl)cccc3Cl)n3nc(N)nc3N2)c1 (stereo unspecified)	Pf growth 96h 13µM, Pf growth 48h inconclusive
Cc1ccc(-n2ncc3c2ncn2c(C)nnc32)cc1C	Pf growth 96h inconclusive, HCMV inh -67
CC(C)c1ccc(NC(=O)c2ccc(CN3CC(=O)N4CCCCC4C3=O)cc2)cc1 (stereo unspecified)	none (no result: Pf growth 96h, Pf growth 48h, HCV inh)
O=C(NC(=S)N1CCCC(C(F)(F)F)C1)c1ccc(F)cc1 (stereo unspecified)	Pf growth 96h inconclusive, HCMV inh -66, Pf growth 48h inconclusive
COc1ccc2[nH]c3c(c2c1)CCN1C(=O)C(CC(=O)NCc2ccco2)C[C@H](C(=O)N2CCCCC2)[C@@]31CCc1ccccc1 (stereo partly specified)	HCV inh 0.562µM (no result: Pf growth 96h, Pf growth 48h)
Cc1cc(NS(=O)(=O)c2ccc(NC(=O)/C=C/c3ccc(C)o3)cc2)nc(C)n1	Pf growth 96h 7.4µM
Cc1cccc(Oc2nc(-c3ccccn3)nc3ccccc23)c1	Pf growth 96h 2.62µM, HCMV inh -72.3, Pf growth 48h 1.85µM, HCV inh inconclusive
Cc1cc(C)cc(N2CC(c3nc(-c4cccc(Cl)c4)no3)CC2=O)c1 (stereo unspecified)	none (no result: Pf growth 96h, Pf growth 48h, HCV inh)
COc1ccc(-c2nc3ccccc3n2Cc2ccc(C(C)C)cc2)cc1	HCMV inh -73 (no result: Pf growth 96h, Pf growth 48h, HCV inh)
Cc1cccc(CCNC(=O)C2CCN(S(=O)(=O)c3cccc4cccnc34)CC2)c1	HCV inh inconclusive
Cc1ccnc(NS(=O)(=O)c2ccc(NC(=O)C3CCCCC3C(=O)O)cc2)n1 (stereo unspecified)	Pf growth 96h 2.9µM
N#Cc1cccc(NC(=O)c2cc(C3CCCCN3C(=O)C3CC3)on2)c1 (stereo unspecified)	HCMV inh -63 (no result: Pf growth 96h, Pf growth 48h, HCV inh)
O=C(CCCCCn1c(=O)[nH]c2ccccc2c1=O)NCc1cccc(Cl)c1	none (no result: Pf growth 96h, Pf growth 48h, HCV inh)
COc1ccccc1NC(=O)c1cccc(N2C(=O)C3C4C=CC(C4)C3C2=O)c1 (stereo unspecified)	Pf growth 96h inconclusive
CN(C)S(=O)(=O)c1cccc(C(=O)C2=C3SC=C(c4ccccc4)N3CC2)c1	Pf growth 96h 3.3µM, HCV inh inconclusive
CC1CCCC(C)N1C(=O)c1ccccc1 (stereo unspecified)	none (no result: Pf growth 96h, Pf growth 48h, HCV inh)
Cc1ccc(C)c(-c2[nH]c3c(c2-c2c(-n4cccc4)n(C)c(=O)[nH]c2=O)c(=O)[nH]c(=O)n3C)c1	none (no result: Pf growth 96h, Pf growth 48h, HCV inh)
CCC(C(=O)NCCCc1ccccc1)n1nc(C)c2c(C)n(-c3ccccc3)nc2c1=O (stereo unspecified)	HCMV inh -67, HCV inh inconclusive
